Results on 18 compounds are retold here after PubChem BioAssay (NCI).

Test systems include T-47D breast; BT-549 breast; MDA-MB-435 melanoma; SW-620 colon; MCF7 breast; HCT-116 colon; KM12 colon; HCC-2998 colon.
Test in all cases: NCI-60 one-dose screen, 48 h (100 = growth as untreated, 0 = no growth, -100 = all killed)
Holding throughout (settings): 10 µM unless noted

SMILES strings stand for the structures. About 83,000 compounds went through this panel and 20% of them were active in at least one assay; those are over-represented in the sample as a whole.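 Each cell line was grown in a 96-well plate and treated with one concentration of compound for 48 hours. Values below 10 were considered active.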 Values without a mark were called inactive. Activity calls are given as the source filed them.

For `O=C(Nc1ccccc1)C(CCCCN1C(=O)c2ccccc2C1=O)N1C(=O)c2ccccc2C1=O` (stereo not drawn), the growth was 105% in the assay with T-47D breast; 104% in the assay with BT-549 breast; 108% in the assay with MDA-MB-435 melanoma; 102% in the assay on SW-620 colon; 101% in the assay on MCF7 breast; 107% with HCT-116 colon. The growth in the assay with KM12 colon is 100%.

For the compound `O=C1Cc2c([nH]c3ccc([N+](=O)[O-])cc23)-c2ccccc2N1`, the growth with T-47D breast was 22.1%; in the assay with BT-549 breast, 5.54% (active); in the assay with MDA-MB-435 melanoma, 16.2%; with MCF7 breast, 8.43% (active); in the assay with HCT-116 colon it was 4.3% (active); in the assay on HCC-2998 colon, -34.5% (active). Also, the growth in the assay on KM12 colon was 4.23% (active).

For `CCc1ccc2c(c1)N(CCO)C1=C(C(=O)OC1)C2c1cccc(Br)c1` (stereo not drawn), the growth in the assay with T-47D breast was 47.5%; in the assay on BT-549 breast it was 46.6%; in the assay on MDA-MB-435 melanoma it was -62.5% (active); in the assay on SW-620 colon, 26.8%; in the assay with MCF7 breast, 21.1%; in the assay on HCT-116 colon, 26.9%. The growth in the assay on KM12 colon was 19.2%.

For the compound `N[C@@H](CO)C(=O)O`, the growth is 96.9% in the assay on T-47D breast; 104% with BT-549 breast; 97.4% with MDA-MB-435 melanoma; 104% in the assay on MCF7 breast; 103% in the assay on HCT-116 colon; 98.1% in the assay with HCC-2998 colon. Moreover, in the assay on KM12 colon, the growth is 102%.

Turning to `COc1cc2c(cc1I)-c1c(cc(OC)c(OC)c1OC)CC[C@@H]2NC(C)=O`, the growth is 55.3% with T-47D breast; 47.7% in the assay on BT-549 breast; -8.3% (active) in the assay with MDA-MB-435 melanoma; 11.3% with MCF7 breast; 6.59% (active) in the assay on HCT-116 colon; 0.415% (active) in the assay on HCC-2998 colon. In the assay with KM12 colon, the growth is 7.62% (active).

In the case of `COc1ccc(-c2nc(-c3ccccc3OCc3ccccc3OC)nc(C)c2C(C)=O)cc1`, the growth is 61% with T-47D breast; 98.4% with BT-549 breast; 90.4% with MDA-MB-435 melanoma; 83.8% in the assay on MCF7 breast; 66.4% in the assay on HCT-116 colon; 86.2% in the assay with HCC-2998 colon. Besides, the growth with KM12 colon is 64.4%.

On to `CCc1ccc2c(c1)N(CCO)C1=C(C(=O)OC1)C2c1cccc(Cl)c1` (stereo not drawn), for which the growth in the assay on T-47D breast is 52.1%; in the assay with BT-549 breast, 42.1%; in the assay on MDA-MB-435 melanoma, -57.3% (active); with SW-620 colon, 26%; in the assay with MCF7 breast it was 24.5%; with HCT-116 colon it was 15.3%. In the assay on KM12 colon, the growth is 13.4%.

For `c1ccc2c(Cc3csc4ccccc34)csc2c1`, the growth in the assay on T-47D breast was 78.9%; with BT-549 breast, 92.2%; in the assay on MDA-MB-435 melanoma, -9.16% (active); in the assay with MCF7 breast, 68.4%; with HCT-116 colon, 78%; in the assay with HCC-2998 colon, 85.3%. Further, the growth with KM12 colon was 75.8%.

For `COc1ccc(C2C3CCc4ccccc4C3=NN2C(=O)c2cc(OC)c(OC)c(OC)c2)cc1O` (stereo not drawn), the growth with T-47D breast was 87%; in the assay on BT-549 breast it was 89%; in the assay on MDA-MB-435 melanoma, 96.2%; with MCF7 breast it was 95.8%; in the assay on HCT-116 colon, 104%; with HCC-2998 colon, 110%. Also, the growth in the assay with KM12 colon was 109%.

`C=CCn1c(C)nc2cc(Nc3nc(N4CCOCC4)nc4nc[nH]c34)ccc21`: the growth was 75.4% in the assay with T-47D breast; 90.3% with BT-549 breast; 100% in the assay with MDA-MB-435 melanoma; 86.5% in the assay on MCF7 breast; 91.4% in the assay with HCT-116 colon; 100% with HCC-2998 colon.

In the case of `O=C1OCC2=C1C(c1ccc(Cl)c(Cl)c1)c1cc3c(cc1N2CCO)CCC3` (stereo not drawn), the growth was 63.3% in the assay on T-47D breast; 44.8% in the assay with BT-549 breast; -38.6% (active) in the assay with MDA-MB-435 melanoma; 24.5% with SW-620 colon; 20.4% in the assay with MCF7 breast; 18.3% with HCT-116 colon. Moreover, the growth with KM12 colon is 9.04% (active).

Consider `FC(F)(F)C1=NNC(c2ccc3ccccc3c2)=NN1`, for which the growth in the assay with T-47D breast was 96.7%; with BT-549 breast, 107%; in the assay on MDA-MB-435 melanoma, 102%; with MCF7 breast, 88.7%; with HCT-116 colon it was 100%; in the assay with HCC-2998 colon, 118%. The growth in the assay on KM12 colon was 93.7%.

As to `COc1cc(-c2n/c(=C\c3c(O)[nH]c4cc(Cl)ccc34)cc3c2=Nc2ccccc2-3)cc(OC)c1OC`, the growth in the assay with T-47D breast is 67.2%; in the assay on BT-549 breast, 45.2%; with MDA-MB-435 melanoma, 66.2%; in the assay with MCF7 breast it was 55.7%; in the assay on HCT-116 colon it was 52.9%; in the assay with HCC-2998 colon it was 93.1%. In the assay with KM12 colon, the growth is 51.8%.

Consider `CC(=O)[C@H]1CC[C@H]2[C@@H]3CC[C@H]4CC=CC[C@]4(C)[C@H]3CC[C@]12C`, for which the growth in the assay with T-47D breast was 95.2%; in the assay with BT-549 breast, 102%; with MDA-MB-435 melanoma, 101%; in the assay on MCF7 breast, 114%; in the assay with HCT-116 colon, 84.8%; in the assay with HCC-2998 colon, 97.2%.

As to `Cc1ccc2cc3c(NC(=O)c4cccnc4)nn(C)c3nc2c1`, the growth with T-47D breast is 69.6%; with BT-549 breast, 97.4%; in the assay with MDA-MB-435 melanoma it was 95.5%; in the assay with MCF7 breast, 81.6%; in the assay on HCT-116 colon, 86.2%; with HCC-2998 colon it was 91%. In the assay with KM12 colon, the growth is 85.6%.

On to `COc1ccc(-c2cn(-c3cccc(C(=O)/C=C/c4ccc(O)c(OC)c4)c3)c(=O)[nH]2)cc1`, for which the growth with T-47D breast is 32.1%; in the assay on BT-549 breast it was 4.04% (active); in the assay with MDA-MB-435 melanoma, 20.5%; in the assay on MCF7 breast, 15.2%; in the assay with HCT-116 colon, -35.4% (active); with HCC-2998 colon, 17.5%. For the same compound, the growth in the assay on KM12 colon was -58.7% (active).

As for `CNCCCNc1ccnc2cc(Cl)ccc12`, the growth with T-47D breast is -5.41% (active); in the assay on BT-549 breast, -10.3% (active); in the assay on MDA-MB-435 melanoma, -98% (active); with MCF7 breast, 2.35% (active); in the assay with HCT-116 colon, 3.6% (active); in the assay with HCC-2998 colon, -78.6% (active). Further, the growth in the assay on KM12 colon was 0.517% (active).

As to `O=c1c2sc3ccccc3c2nnn1-c1ccc(F)c(Cl)c1`, the growth was 45.9% in the assay on T-47D breast; 81.6% with BT-549 breast; 72.3% in the assay on MDA-MB-435 melanoma; 63.9% in the assay with MCF7 breast; 19.9% in the assay with HCT-116 colon; 68.7% in the assay on HCC-2998 colon.
